Among the test systems are NCI-H23 lung; NCI-H226 lung; NCI-H322M lung; HOP-62 NSCLC; NCI-H460 lung; HOP-92 NSCLC; NCI-H522 lung; A549/ATCC NSCLC; 786-0 renal; COLO 205 colon; DU-145 prostate; K-562 leukemia; MALME-3M melanoma; MDA-MB-231 breast; RXF 393 renal; SF-268 CNS; SF-295 CNS; SF-539 CNS; UACC-257 melanoma; M14 melanoma.
Common to all, as to experiment: NCI-60 one-dose screen, 48 h (100 = growth as untreated, 0 = no growth, -100 = all killed)
Holding throughout (settings): 10 µM unless noted

Each structure is given as a SMILES string. Compounds without any hit were thinned out: in the full panel of roughly 83,000, 20% have a hit.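 Growth was measured after 48 h exposure to one concentration of compound in 96-well plates. Values under 10 count as active.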 Unmarked numbers belong to inactive results. Active and inactive are the calls of the source.

`O=C(CCCCCCNC(=O)c1csc(Br)n1)NO`: the growth in the assay with NCI-H23 lung was 47.7%; in the assay with NCI-H226 lung it was 79%; with NCI-H322M lung it was 61.6%; in the assay with HOP-62 NSCLC, 48.2%; with NCI-H460 lung, 34.9%; with HOP-92 NSCLC, 5.32% (active). The growth is 15.7% in the assay on NCI-H522 lung; 34.8% with A549/ATCC NSCLC; 72.4% with 786-0 renal; 20.9% in the assay on COLO 205 colon; 26.7% in the assay on DU-145 prostate; 13.8% in the assay with K-562 leukemia. Also, the growth with MALME-3M melanoma was 8.89% (active); in the assay on MDA-MB-231 breast, 50.2%; in the assay on RXF 393 renal, 3.36% (active); with SF-268 CNS, 69.4%; in the assay on SF-295 CNS it was 52%; in the assay on SF-539 CNS it was 36.7%. The growth was 18.4% in the assay on UACC-257 melanoma and 29.4% in the assay on M14 melanoma.
As for `CN(C)CC(=O)Nc1nc(-c2cccc(NS(=O)(=O)c3cccc4c(N(C)C)cccc34)c2)cs1`, the growth was 75.6% in the assay on NCI-H23 lung; 74.1% with NCI-H226 lung; 96.2% in the assay on NCI-H322M lung; 103% with HOP-62 NSCLC; 92.4% with NCI-H460 lung; 60.8% in the assay on HOP-92 NSCLC. The growth is 76.7% in the assay with NCI-H522 lung; 80.1% with A549/ATCC NSCLC; 90.5% in the assay on 786-0 renal; 104% in the assay on COLO 205 colon; 103% in the assay on DU-145 prostate; 65.1% with K-562 leukemia. For the same compound, the growth in the assay with MALME-3M melanoma is 85.2%; in the assay on MDA-MB-231 breast it was 83.8%; in the assay on RXF 393 renal, 88.5%; in the assay with SF-268 CNS, 96.4%; in the assay with SF-295 CNS it was 70.4%; in the assay on SF-539 CNS, 93.3%. The figures for the growth in the assay on UACC-257 melanoma and with M14 melanoma were 86% and 100%, respectively.
Consider `C#C[C@]1(O)CC[C@H]2[C@@H]3CC=C4c5sc(Nc6cccc(F)c6)nc5CC[C@]4(C)[C@H]3CC[C@@]21C`, for which the growth was 27.8% in the assay on NCI-H23 lung; 43.6% in the assay on NCI-H226 lung; 53.7% with NCI-H322M lung; 33.4% with HOP-62 NSCLC; 24.3% with NCI-H460 lung; 61.3% in the assay with HOP-92 NSCLC. Moreover, the growth was 31.7% in the assay with NCI-H522 lung; 32.6% in the assay on A549/ATCC NSCLC; 2.62% (active) in the assay with 786-0 renal; -9.5% (active) with COLO 205 colon; 31.3% in the assay on DU-145 prostate; 0.936% (active) with K-562 leukemia. The growth in the assay with MALME-3M melanoma is 38.3%; in the assay with MDA-MB-231 breast, 30.6%; in the assay on RXF 393 renal, -50.8% (active); with SF-268 CNS it was 37.1%; in the assay with SF-295 CNS, -51.9% (active); in the assay on SF-539 CNS, -10.8% (active). Further, the figures for the growth in the assay on UACC-257 melanoma and with M14 melanoma were 44% and 11%, respectively.
In the case of `CC(=C(c1ccc(OCCCN(C)C)cc1)c1ccc(OCCCN(C)C)cc1)c1ccc(Cl)cc1`, the growth in the assay with NCI-H23 lung is 84.8%; with NCI-H226 lung, 95.5%; in the assay with NCI-H322M lung it was 95.1%; with HOP-62 NSCLC, 99.5%; with NCI-H460 lung it was 99.6%; in the assay on HOP-92 NSCLC it was 77.9%. The growth was 94.1% with NCI-H522 lung; 79.8% in the assay on A549/ATCC NSCLC; 87.4% with 786-0 renal; 96.6% in the assay on COLO 205 colon; 98% with DU-145 prostate; -13.5% (active) in the assay on K-562 leukemia. Also, the growth was 85.8% with MALME-3M melanoma; 95.4% with MDA-MB-231 breast; 80.6% with RXF 393 renal; 91.7% in the assay with SF-268 CNS; 95.2% with SF-295 CNS; 81.7% in the assay with SF-539 CNS. The growth is 100% in the assay on UACC-257 melanoma and 92.7% with M14 melanoma.
`CC1(C)CC[C@]2(C(=O)O)CC[C@]3(C)C(=CC[C@@H]4[C@@]5(C)CC[C@H](NOCCCN)C(C)(C)[C@@H]5CC[C@]43C)[C@@H]2C1`: the growth was 91.1% in the assay with NCI-H23 lung; 90.3% with NCI-H226 lung; 94% in the assay on NCI-H322M lung; 102% with HOP-62 NSCLC; 73.3% with NCI-H460 lung; 62.3% in the assay on HOP-92 NSCLC. In addition, the growth in the assay with NCI-H522 lung is 97.2%; in the assay with A549/ATCC NSCLC, 77.9%; in the assay with 786-0 renal it was 98.6%; in the assay on COLO 205 colon it was 19.6%; in the assay on DU-145 prostate it was 94.7%; in the assay on K-562 leukemia it was 46.4%. The growth in the assay with MALME-3M melanoma was 91.6%; with MDA-MB-231 breast, 92.4%; in the assay with RXF 393 renal it was 68.8%; in the assay with SF-268 CNS it was 100%; in the assay with SF-295 CNS it was 101%; with SF-539 CNS, 86.4%. The growth is 89.2% in the assay on UACC-257 melanoma and 94.7% with M14 melanoma.
In the case of `COc1ccc2c(c1)c(-c1nc(N)nnc1-c1c[nH]c3ccccc13)cn2C`, the growth in the assay on NCI-H23 lung is 47.7%; in the assay on NCI-H226 lung it was 37.6%; in the assay with NCI-H322M lung, 57.3%; in the assay with HOP-62 NSCLC it was 44.8%; in the assay with NCI-H460 lung, 14.2%; in the assay with HOP-92 NSCLC, 54%. Moreover, the growth was 29.9% with NCI-H522 lung; 48.4% in the assay with A549/ATCC NSCLC; 54.5% in the assay on 786-0 renal; 29.3% with COLO 205 colon; 59.6% in the assay on DU-145 prostate; 16.3% in the assay with K-562 leukemia. Also, the growth was 37.2% with MALME-3M melanoma; 46.2% in the assay with MDA-MB-231 breast; 39.5% with RXF 393 renal; 45.6% in the assay on SF-268 CNS; 23.7% in the assay on SF-295 CNS; 25.2% in the assay on SF-539 CNS. The growth in the assay on UACC-257 melanoma is 67.4%; in the assay on M14 melanoma, 29.8%.
As for `CN(C)c1cccc2c(S(=O)(=O)Nc3cccc(-c4csc(NC(=O)CCCCCN5CCN(CCO)CC5)n4)c3)cccc12`, the growth was 81.3% with NCI-H23 lung; 91.2% with NCI-H226 lung; 88.2% with NCI-H322M lung; 84.9% in the assay with HOP-62 NSCLC; 82.6% in the assay with NCI-H460 lung; 37.5% with HOP-92 NSCLC. Also, the growth is 84.4% in the assay on NCI-H522 lung; 74.9% with A549/ATCC NSCLC; 77.5% in the assay with 786-0 renal; 81.1% with COLO 205 colon; 90.6% with DU-145 prostate; 7.77% (active) in the assay on K-562 leukemia. In addition, the growth with MALME-3M melanoma was 55.9%; in the assay on MDA-MB-231 breast, 84.1%; with RXF 393 renal, 66.7%; in the assay with SF-268 CNS, 93.5%; with SF-295 CNS, 60.5%; in the assay on SF-539 CNS, 54.7%. The growth in the assay on UACC-257 melanoma is 78.3%; with M14 melanoma, 73.7%.
In the case of `CC1=C(SCC(=O)OCCCCCC(C)C)C(=O)c2ccccc2C1=O`, the growth is 89% in the assay with NCI-H23 lung; 93.8% with NCI-H226 lung; 100% in the assay with NCI-H322M lung; 106% in the assay on HOP-62 NSCLC; 102% with NCI-H460 lung; 85% in the assay on HOP-92 NSCLC. Besides, the growth with NCI-H522 lung was 68.4%; with A549/ATCC NSCLC, 105%; in the assay with 786-0 renal, 99.9%; with COLO 205 colon it was 125%; in the assay with DU-145 prostate it was 109%; with K-562 leukemia it was 81.1%. The growth is 116% in the assay with MALME-3M melanoma; 83.5% with MDA-MB-231 breast; 94.2% with RXF 393 renal; 96.4% in the assay with SF-268 CNS; 101% in the assay on SF-295 CNS; 88.8% in the assay with SF-539 CNS. Further, the growth was 104% in the assay with UACC-257 melanoma and 96.8% in the assay on M14 melanoma.

For the origin of these results see PubChem BioAssay (NCI).
